Screening results (PubChem BioAssay)
Only some compounds are listed: those with a hit (about 1.7% of all), similar ones and a draw of the others.
SSB-PriA inh: inhibitors of Klebsiella pneumoniae PriA binding to SSB C-terminal tail, primary screen, biochemical, AlphaScreen; AlphaScreen SSBct-PriA binding, biotinylated peptide; inhibition, % at 33 µM; 430,000 compounds, 0.6% hits; in the data active = inhibition mostly above about 37%, no sharp cut-off; inactive = mostly below about 20%
DUSP3 inh: VHR1 phosphatase inhibitors, primary screen, biochemical, absorbance, uHTS; Dual specificity protein phosphatase 3 (Homo sapiens), P51452; inhibition, % at 13.3 µM; AID 1654, 2009; recombinant VHR phosphatase, pNPP absorbance; 290,000 compounds, 0.52% hits; in the data active = inhibition above about 50%
Target sequence (P51452 whole entry, looked up): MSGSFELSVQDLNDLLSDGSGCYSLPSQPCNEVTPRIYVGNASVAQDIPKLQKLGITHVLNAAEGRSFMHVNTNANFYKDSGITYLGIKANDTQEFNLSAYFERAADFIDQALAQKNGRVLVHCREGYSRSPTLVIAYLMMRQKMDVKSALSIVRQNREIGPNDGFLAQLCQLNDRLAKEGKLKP
CCHFV vOTU inh: CCHFV vOTU protease inhibitors, primary screen, biochemical, Pep-AMC substrate, fluorescence; inhibition, % at 11.5 µM; 370,000 compounds, 0.55% hits; AID 651958, 2012; in the data active = inhibition above about 30%
RecA intein inh: Mtb RecA intein splicing inhibitors, primary screen, biochemical, fluorescence, HTS; cell-free RecA intein splicing; 290,000 compounds, 0.75% hits; AID 2221, 2009; inhibition, % (no concentration beside the values); in the data active = inhibition above about 30%
SARS 3CLpro inh: SARS-CoV 3CLpro protease inhibitors, primary screen, biochemical, quenched FRET. Replicase polyprotein 1ab (Severe acute respiratory syndrome coronavirus), P0C6X7. recombinant SARS-CoV 3CLpro, quenched FRET peptide cleavage. inhibition, % at 6 µM. 290,000 compounds, 0.14% hits; in the data active = inhibition above about 12%
Hits are given with their value; - = inactive; . = no result given; ! = repeats disagree.

SMILES | SSB-PriA inh | DUSP3 inh | CCHFV vOTU inh | RecA intein inh | SARS 3CLpro inh
Cc1csc(=O)n1CC(=O)Nc1nc(-c2ccccn2)cs1 | 107.0 | . | . | . | .
O=C(Nc1nnc(-c2ccc(Br)s2)o1)c1ccc(S(=O)(=O)N2CCCC2)cc1 | - | . | . | . | .
CCCc1nc(SCC(=O)N2CCc3ccccc3C2)c2ccccc2n1 | - | - | - | 32.1 | -
O=C1CCc2cc(S(=O)(=O)NCCn3ccnc3-c3ccccn3)cc3c2N1CC3 | - | . | . | . | .
CN(C)CCCN(C(=O)c1cc(-c2cccs2)nc2ccccc12)c1nc2c(F)cccc2s1 | 52.0! | - | - | - | -
O=C1CS/C(=N\N=C2\NC(=O)C(CC(=O)c3ccc(F)cc3)S2)N1 (centres undefined) | 46 | . | . | . | .
C#CCn1c(=NC(=O)c2ccc(S(=O)(=O)N(C)c3ccccc3)cc2)sc2cccc(OC)c21 | - | . | . | . | .
CC(C)CC(=O)NNC(=S)Nc1ccc(S(N)(=O)=O)cc1 | - | - | - | - | -
CCOC(=O)CSc1nnc(CSc2nc(N)c3c(C)c(C)sc3n2)n1-c1ccccc1 | - | 54 | - | - | -
COc1ccc(Nc2ccc(S(=O)(=O)N3CCCCC3)cc2[N+](=O)[O-])cc1Cl | 49 | - | - | - | -
CC(C)(C)NC(=O)CSCc1ccc(Br)cc1 | - | 53 | - | - | -
Cc1cc(C)c(S(=O)(=O)NCC(=O)N2CCOC(c3ccccc3)C2)cc1C (centres undefined) | - | . | . | . | .
C=CCN=c1scc(-c2ccccc2)n1N=Cc1ccccn1 | 46 | . | . | . | .
O=C(c1ccncc1)N1CCC(CNS(=O)(=O)c2cccc3ccccc23)CC1 | - | . | . | . | .
COc1ccccc1N1CCN(CC(=O)c2c(C)n(C)c3ccccc23)CC1 | - | - | - | - | -
Cc1nn2c(N3CCN(C)CC3)cc(C(C)(C)C)nc2c1-c1ccccc1 | - | - | - | - | -
O=S(=O)(C1CCCCC1)N1CC(Oc2nccs2)C1 | - | . | . | . | .
CN(C)C(=O)Cn1cc(-c2ccc(F)cc2)cn1 | 38 | . | . | . | .
COC(=O)c1[nH]c(=O)c2ccccc2c1OCc1ccccc1 | - | - | - | - | -
COc1ccc2c(COC(=O)CNC(=O)C34CC5CC(CC(C5)C3)C4)cc(=O)oc2c1 | - | 51 | - | - | -
O=C(CCCc1c[nH]c2ccccc12)NCC1COc2ccccc2O1 (centres undefined) | - | 52 | - | - | -
CC(=O)Nc1ccc(-c2cc(NC(C)=O)n(-c3ccccc3)n2)cc1 | - | - | - | - | -
Oc1ccccc1NCC(O)Cn1ccc2ccccc21 (centres undefined) | 59 | - | - | - | -
O=C(/C=C/c1ccccc1)C1C(=O)c2ccccc2C1=O | - | - | - | - | -
COc1cnc(-c2ccccn2)nc1Sc1ccc(C)cc1 | - | - | - | - | -
SMILES | SSB-PriA inh | DUSP3 inh | CCHFV vOTU inh | RecA intein inh | SARS 3CLpro inh
COc1ccccc1C(=O)NNC(=S)NC(=O)c1cccs1 | . | - | - | - | -
COc1ccc(CN2CCC(CNC(=O)Nc3ccc(Cl)cc3)CC2)cc1 | . | . | - | . | .
CCOC(=O)C(C)Sc1ccc2nnc(-c3ccccn3)n2n1 (centres undefined) | 76 | . | . | . | .
Cc1ccc(NC2CCCN(C(=O)CCn3nccc3C)C2)cc1C (centres undefined) | - | 54 | - | . | -
COc1ccccc1OCC(=O)NC[C@H]1CCCN1c1ccccc1 | - | . | . | . | .
CCCOc1nc(SCCC)nc2c1cnn2-c1ccccc1 | - | 53 | - | - | -
Cc1cc2ccccc2c(=O)[nH]1 | - | - | - | - | -
CC(C)C(=O)c1cc2c(cc1NC(=O)c1cccs1)OCCO2 | - | 53 | - | - | -
N#Cc1nc(Cc2ccccc2)oc1NCc1ccccc1Cl | 40.1 | - | - | - | -
COC(=O)[C@]12C[C@H](CC(=O)N3CCCC3)C(=O)N(CCC3=CCCCC3)C1=C[C@H](C(C)(C)C)O[C@@H]2C | . | . | - | . | .
COc1ccccc1NC(=O)c1ccc(C)c(S(=O)(=O)N2CCCCC2)c1 | - | 53 | - | - | -
O=C(Nc1cnoc1)c1c(F)cccc1F | - | . | . | . | .
